A short description of assay [1]: qHTS for Inhibitors of the Functional Ribonucleoprotein Complex (vRNP) of Lassa (LASV) Arenavirus: LASV Primary Screen - GLuc reporter signal (AID 1347082; calls by dose curve; tested in HEK293 reporter line; further: nearly all actives have a fitted effect of over 60% in size).
The nature of assay [2]: qHTS for Inhibitors of the Functional Ribonucleoprotein Complex (vRNP) of Lassa (LASV) Arenavirus: Viability assay - alamar blue signal for LASV Primary Screen (AID 1347083; calls by dose curve; tested in HEK293 reporter line; further: nearly all actives have a fitted effect of over 80% in size). In general terms: qHTS replaces the single test concentration by a dilution series.
Assay [3] can be described thus: qHTS for Inhibitors of the Functional Ribonucleoprotein Complex (vRNP) of Lymphocytic Choriomeningitis Arenaviruses (LCMV): Viability assay - alamar blue signal for LCMV Primary Screen (AID 1347085; calls by dose curve; tested in HEK293 reporter line; further: nearly all actives have a fitted effect of over 80% in size).
Assay [4] concerns the target Nucleoprotein (Lymphocytic choriomeningitis virus (strain Armstrong)) (UniProt P09992). The assay can be described thus: qHTS for Inhibitors of the Functional Ribonucleoprotein Complex (vRNP) of Lymphocytic Choriomeningitis Arenaviruses (LCMV): LCMV Primary Screen - GLuc reporter signal (AID 1347086; calls by dose curve; further: nearly all actives have a fitted effect of over 70% in size).
Assay [5] in a line: qHTS of pediatric cancer cell lines to identify multiple opportunities for drug repurposing: Primary screen for TC32 cells (AID 1347089). Further: nearly all actives have a fitted effect of over 60% in size. The method in brief:
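qHTS, TC32, 48 h drug treatment, CellTiter-Glo luminescence as a proxy for metabolically active cells; primary top concentration 46 µM (MIPE 11-pt, NPC 8-pt); confirmatory 11-pt.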

A short description of assay [6]: qHTS of pediatric cancer cell lines to identify multiple opportunities for drug repurposing: Primary screen for DAOY cells (AID 1347090). Further: nearly all actives have a fitted effect of over 55% in size. The method in brief: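 Viability measured as metabolically active cells via CellTiter-Glo luminescence following 48 hours of compound exposure, 11-point dilutions in confirmatory testing. 500-1,000 cells/well plated 5 hours before dosing; controls were DMSO and 2.3 µM bortezomib.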

Results filed as inconclusive are left out. Active and inactive are the calls of the source. Unless noted, the call rests on the fitted dose curve; in most records, active means well fitted cell-killing curve with a large enough effect; inconclusive means small, poorly fitted or top-dose-only effect; inactive means flat fitted curve, though single readings scatter.

These results are taken from PubChem BioAssay (NCATS).
Potency means the concentration at half of the fitted maximal effect.

Nucleoprotein (Lymphocytic choriomeningitis virus (strain Armstrong)), sequence (P09992 whole entry, looked up): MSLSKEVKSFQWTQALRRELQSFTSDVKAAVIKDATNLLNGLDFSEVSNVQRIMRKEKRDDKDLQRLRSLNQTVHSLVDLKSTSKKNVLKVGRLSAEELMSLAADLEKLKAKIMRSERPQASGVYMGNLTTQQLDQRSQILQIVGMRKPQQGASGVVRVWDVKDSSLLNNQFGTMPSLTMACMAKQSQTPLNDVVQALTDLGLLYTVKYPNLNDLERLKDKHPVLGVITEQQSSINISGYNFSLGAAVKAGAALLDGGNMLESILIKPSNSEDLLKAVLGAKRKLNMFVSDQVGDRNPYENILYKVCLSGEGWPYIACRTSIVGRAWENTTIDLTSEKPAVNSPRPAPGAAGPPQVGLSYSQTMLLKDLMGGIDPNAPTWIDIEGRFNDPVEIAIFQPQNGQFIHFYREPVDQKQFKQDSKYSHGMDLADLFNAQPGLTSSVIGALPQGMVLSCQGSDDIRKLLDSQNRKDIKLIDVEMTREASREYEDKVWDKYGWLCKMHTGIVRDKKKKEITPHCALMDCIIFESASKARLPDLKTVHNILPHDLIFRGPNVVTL

With `O=C(O)COc1nc(Cl)c(Cl)cc1Cl`, the Potency entry in assay [1], in assay [2], in assay [3], in assay [4], in assay [5] and in assay [6] was “inactive” throughout.
In the case of `Cc1c(N)nc([C@H](CC(N)=O)NC[C@@H](N)C(N)=O)nc1C(=O)N[C@H](C(=O)N[C@@H](C)[C@H](O)[C@@H](C)C(=O)N[C@@H](C(=O)NCCc1nc(-c2nc(C(=O)NCCC[S+](C)C)cs2)cs1)[C@@H](C)O)C(O[C@H]1O[C@H](CO)[C@H](O)[C@@H](O)[C@@H]1O[C@H]1O[C@H](CO)[C@@H](O)[C@H](OC(N)=O)[C@H]1O)c1cnc[nH]1` (some centres undefined), the Potency entry in assay [1] and in assay [4] was “inactive” each time. For the same molecule, the Potency in assay [2] was 7.69 µM (active); in assay [5] it was 4.15 µM (active).
Take `Clc1ccc2ncc(-c3cccc(NC4CNC4)n3)n2c1`: the Potency result in assay [1] and in assay [4] was “inactive” each time. For the same molecule, the Potency in assay [2] was 21.7 µM (active).
As to `CCCN(CCC)c1c([N+](=O)[O-])cc(S(N)(=O)=O)cc1[N+](=O)[O-]`, the Potency result in assay [1], in assay [2], in assay [3] and in assay [4] was “inactive” each time. Besides, in assay [6], the Potency is 48.6 µM (active).
As to `COc1cc(Nc2ncc(F)c(Nc3ccc4c(n3)NC(=O)C(C)(C)O4)n2)cc(OC)c1OC`, the Potency result in assay [1], in assay [2] and in assay [4] was “inactive” throughout.
Take `CCN1C[C@]2(OC(=O)c3ccccc3NC(C)=O)CC[C@H](OC)[C@@]34[C@H]5CC6[C@@H](OC)C[C@](O)(C(C[C@@H]23)[C@@H]14)[C@@]5(O)[C@@H]6OC`: the Potency entry in assay [1], in assay [2], in assay [3], in assay [4], in assay [5] and in assay [6] was “inactive” each time.
Regarding `CC(=O)N(C)c1cccc(-c2ccnc3c(C(=O)c4cccs4)cnn23)c1`, the Potency result in assay [1], in assay [2], in assay [4], in assay [5] and in assay [6] was “inactive” in each case.
Consider `CC(=O)O[C@@]12CO[C@H]1C[C@H](O)[C@@]1(C)C(=O)[C@H](O)C3=C(C)[C@@H](O)C[C@@](O)([C@@H](OC(=O)c4ccccc4)[C@@H]21)C3(C)C`, for which the Potency result in assay [1] was “inactive”. The Potency in assay [2] was 13.7 µM (active); in assay [3] it was 21.7 µM (active); in assay [5], 9.3 µM (active); in assay [6], 18.7 µM (active).
As for `O=[N+]([O-])c1cc([N+](=O)[O-])c2ccccc2c1`, the Potency entry in assay [1], in assay [2], in assay [4], in assay [5] and in assay [6] was “inactive” each time.
As for `CCCCCCCCc1ccc(O)cc1`, the Potency result in assay [1], in assay [2], in assay [3], in assay [4] and in assay [6] was “inactive” throughout.
Consider `Cc1ccccc1-n1c(Cn2cnc3c(N)ncnc32)nc2cccc(C)c2c1=O`, for which the Potency in assay [1] is 8.63 µM (active); in assay [2], 1.53 µM (active); in assay [3] it was 1.93 µM (active); in assay [5], 1.31 µM (active); in assay [6], 1.48 µM (active).
`COC(=O)c1cncn1C(C)c1ccccc1` (centres undefined): the Potency entry in assay [1], in assay [2], in assay [3], in assay [4], in assay [5] and in assay [6] was “inactive” throughout.
Consider `O=C(Oc1ccc([N+](=O)[O-])cc1)N1CCC(C(O)(c2ccc3c(c2)OCO3)c2ccc3c(c2)OCO3)CC1`, for which the Potency result in assay [1], in assay [4], in assay [5] and in assay [6] was “inactive” each time. The Potency is 24.3 µM (active) in assay [2] and 3.06 µM (active) in assay [3].
`CC(C)Oc1cccc(NC(=O)c2ccccc2C(F)(F)F)c1`: the Potency entry in assay [1], in assay [2], in assay [3], in assay [5] and in assay [6] was “inactive” throughout.
In the case of `OCCCBr`, the Potency result in assay [1], in assay [2], in assay [3], in assay [4], in assay [5] and in assay [6] was “inactive” each time.
`c1cc2ccc3cccc4ccc(c1)c2c34`: the Potency entry in assay [1], in assay [2], in assay [4], in assay [5] and in assay [6] was “inactive” each time.
`Cn1cc(-c2ccc3nnc(Sc4ccc5ncccc5c4)n3n2)cn1`: the Potency result in assay [1], in assay [2] and in assay [4] was “inactive” in each case.
On to `CCN1CCN(C(=O)Cc2ccc(Nc3ncc(F)c(Nc4ccc(C(=O)Nc5ccccc5Cl)cc4)n3)cc2)CC1`, for which the Potency result in assay [1] is “inactive”. Further, the Potency in assay [2] was 4.32 µM (active); in assay [3], 6.85 µM (active); in assay [6], 3.72 µM (active).
For the molecule `C[C@@H]1O[C@@H](O[C@@H]2C=C3CC[C@@H]4[C@@H](CC[C@]5(C)[C@H](c6ccc(=O)oc6)CC[C@@]45O)[C@@]3(C)CC2)[C@H](O)[C@H](O)[C@H]1O`, the Potency was 0.0685 µM (active) in assay [1]; 0.0685 µM (active) in assay [2]; 0.0544 µM (active) in assay [3]; 0.0769 µM (active) in assay [4]; 0.0415 µM (active) in assay [5]; 0.0148 µM (active) in assay [6].
For `CC(C)C[C@H](NC(=O)CNC(=O)c1cc(Cl)ccc1Cl)B(O)O`, the Potency in assay [1] is 7.69 µM (active); in assay [2], 1.53 µM (active); in assay [4], 3.06 µM (active).
For `COCC1(CO)C(=O)C2CCN1CC2` (centres undefined), the Potency result in assay [1] and in assay [2] was “inactive” each time. Besides, the results for the Potency in assay [3], in assay [5] and in assay [6] were 12.2 µM (active), 20.8 µM (active) and 23.5 µM (active), respectively.
Consider `O=C(O)c1ccc(-c2cc3cccnc3c(-c3ccc4nonc4c3)n2)cc1`, for which the Potency entry in assay [1], in assay [2] and in assay [4] was “inactive” each time.
In the case of `O=C(O)c1cc(Oc2ccc(C(F)(F)F)cc2Cl)ccc1[N+](=O)[O-]`, the Potency entry in assay [1], in assay [2], in assay [3], in assay [4], in assay [5] and in assay [6] was “inactive” throughout.
For `O=C1CCC[C@@H]2[C@H]3CCCN4CCC[C@@H](CN12)[C@@H]34`, the Potency entry in assay [1], in assay [2], in assay [3], in assay [4] and in assay [6] was “inactive” in each case.
On to `CC[C@H](CO)Nc1nc(NCc2ccccc2)c2ncn(C(C)C)c2n1`, for which the Potency result in assay [1] and in assay [4] was “inactive” each time. In assay [2], the Potency is 15.3 µM (active).
Take `Nc1ccc(Sc2ccc(N)cc2)cc1`: the Potency result in assay [1], in assay [2], in assay [3], in assay [4], in assay [5] and in assay [6] was “inactive” in each case.
For the molecule `CCCCCC[C@H]1C(=O)O[C@H](C)[C@H](NC(=O)c2cccc(NC=O)c2O)C(=O)O[C@@H](C)[C@@H]1OC(=O)CC(C)C`, the Potency in assay [1] was 1.09 µM (active); in assay [2], 4.32 µM (active); in assay [3], 4.85 µM (active); in assay [4] it was 1.22 µM (active); in assay [6], 0.0372 µM (active).
Turning to `CCn1c(-c2nonc2N)nc2cnc(Oc3cccc(NC(=O)c4ccc(OCCN5CCOCC5)cc4)c3)cc21`, the Potency in assay [1] is 15.3 µM (active); in assay [2], 12.2 µM (active); in assay [4], 17.2 µM (active).
For `O=c1[nH]c2ccc(Cl)cc2c(N[C@@H]2CN3CCC2CC3)c1-c1nc2ccccc2[nH]1`, the Potency in assay [1] is 1.22 µM (active); in assay [2], 0.122 µM (active); in assay [3] it was 0.217 µM (active); in assay [4], 0.863 µM (active); in assay [5], 0.93 µM (active); in assay [6], 0.743 µM (active).
Take `CN(C)c1ccc(Nc2nc(N)n(C(=O)c3c(F)cccc3F)n2)cc1`: the Potency entry in assay [1] and in assay [4] was “inactive” in each case. Also, the Potency in assay [2] was 21.7 µM (active).
Take `COC(=O)[C@]12CCC(C)(C)C[C@@H]1[C@@H]1C(=O)C=C3[C@@]4(C)C=C(C#N)C(=O)C(C)(C)[C@@H]4CC[C@@]3(C)[C@]1(C)CC2`: the results for the Potency in assay [1], in assay [2] and in assay [4] were 4.85 µM (active), 3.43 µM (active) and 2.17 µM (active), respectively.
